Drawing on PubChem BioAssay AID720706 (Broad Institute, 2013), this text covers GFP signal change (wild-type ribosome), OD600 change and RFP signal change for 32 compounds.

Out of some 350,000 compounds screened, about 5,500 (1.6%) were called active.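 The calls were made as follows: active = significant combined selectivity score with lowered wild-type GFP, culture density cut under 30%, mutant RFP and density less affected; inactive = any of these conditions unmet.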 Only a selection was taken, and actives are over-represented in it overall.

This experiment in a line: GFP drop in mixed WT/humanized-ribosome E. coli culture – GFP/RFP fluorescence, OD600, single point, bacterial rRNA inhibitor project, primary screen (AID 720706). Particulars: E. coli WT GFP vs humanized-ribosome RFP mutants, 24 h; GFP signal change (wild-type ribosome): stronger effect = lower value, DMSO median 0, no signal -100; OD600 change: measured here: OD600 growth, DMSO median 0, no signal -100; RFP signal change: measured here: RFP humanized mutant strains, DMSO median 0, no signal -100, concentration not given here.
Consider `O=S(=O)(Cc1ccccc1)N1CCCCN2[C@@H](CO)[C@H](c3ccc(-c4ccccc4)cc3)[C@@H]2C1`, for which the GFP signal change (wild-type ribosome) is -9.68% (inactive), the OD600 change is -41.9% and the RFP signal change was 18.6%.
For `Cc1cccc(CNS(=O)(=O)c2ccc(-c3cnc(C4CC4)o3)cc2)c1`, the GFP signal change (wild-type ribosome) was -28.7% (active), the OD600 change is -23% and the RFP signal change was -6.22%.
With `O=C(Nc1ccc(Br)cn1)c1ccc([N+](=O)[O-])o1`, the GFP signal change (wild-type ribosome) was -3.84% (inactive), the OD600 change is -3.66% and the RFP signal change is -3.37%.
In the case of `Cc1cccc(NC(=O)Nc2ccc3c(c2)OCO3)n1`, the GFP signal change (wild-type ribosome) is 0.76% (inactive), the OD600 change came out at 7.09% and the RFP signal change was -5.02%.
Turning to `O=C([C@@H]1[C@@H](CO)[C@@H]2Cn3c(ccc(C4=CCCCC4)c3=O)[C@H]1N2Cc1nccs1)N1CCCCC1`, the GFP signal change (wild-type ribosome) is -2.47% (inactive), the OD600 change came to 3.59% and the RFP signal change stood at 1.3%.
On to `CSCC[C@H](NC(=O)N1CCn2c1nc1ccccc12)C(=O)NCc1ccc2c(c1)OCO2`, for which the GFP signal change (wild-type ribosome) is -1.83% (inactive), the OD600 change was -3.03% and the RFP signal change worked out at 3.82%.
For `CCCNC(=O)N1CC2(CN(C(=O)C3CCCCC3)C2)c2c([nH]c3cc(OC)ccc23)[C@@H]1CO`, the GFP signal change (wild-type ribosome) was -0.587% (inactive), the OD600 change is -2.63% and the RFP signal change is -0.961%.
The corresponding values for `CC(=O)NC[C@@H]1[C@@H](c2ccccc2)[C@@H](CO)N1C(=O)Cc1cccnc1` are 1.93% (inactive), 9.5% and -2.5%.
Take `COc1ccc(Cn2c(-c3ccc(Cl)cc3)c[n+]3ccccc23)cc1`: the GFP signal change (wild-type ribosome) is -31.8% (active), the OD600 change was -12.7% and the RFP signal change is 10%.
Turning to `Cc1onc(-c2c(F)cccc2Cl)c1C(=O)Nc1cccc(S(=O)(=O)N2CCCCC2)c1`, the GFP signal change (wild-type ribosome) is -6.88% (inactive), the OD600 change was -20.2% and the RFP signal change came to -1.93%.
On the same counts, the results for `COc1ccc(NC(=O)CSc2nc(SC)ns2)c(OC)c1` are -4.47% (inactive), -9.82% and 2.07%.
Regarding `CN1CCN(c2ccc(NC(=O)c3ccc4c(c3)OCCO4)cc2Cl)CC1`, the GFP signal change (wild-type ribosome) was 3.42% (inactive), the OD600 change was 2.75% and the RFP signal change is -7.15%.
In the case of `Cc1ccccc1OCCC(=O)OCC(=O)NC(C)c1ccccc1` (stereo unspecified), the GFP signal change (wild-type ribosome) is -11.5% (inactive), the OD600 change was -7.58% and the RFP signal change was found to be 0.763%.
As to `COc1ccccc1NC(=O)N1C[C@@H]2[C@H](c3ccccc31)[C@H](CO)N2CC1CCOCC1`, the GFP signal change (wild-type ribosome) is 0.276% (inactive), the OD600 change was found to be -6.98% and the RFP signal change is 0.913%.
Regarding `Cc1cc(C)c(C#N)c(Nc2cccc(Br)c2)n1`, the GFP signal change (wild-type ribosome) is 11.7% (inactive), the OD600 change was 6.25% and the RFP signal change is 3.63%.
As for `Cc1ccc(C)c(NC(=O)NNC(=O)c2ccc3ccccc3c2O)c1`, the GFP signal change (wild-type ribosome) is 7.08% (inactive), the OD600 change was 7.28% and the RFP signal change is -0.547%.
On the same counts, the results for `Cc1nn(-c2ccccc2)c(Cl)c1/C=N/NC(=O)c1nn(C)cc1[N+](=O)[O-]` are -30.3% (active), 4.85% and 0.73%.
In the case of `CCOC(=O)c1sc(/N=C/C2=C(O)CC(C)(C)CC2=O)c(C(=O)OCC)c1C`, the GFP signal change (wild-type ribosome) was -22.9% (active), the OD600 change is -5.5% and the RFP signal change is -2.5%.
On the same counts, the results for `O=C(C[C@H]1CC[C@@H]2[C@H](COC[C@H](O)CN2S(=O)(=O)c2ccccc2)O1)N1CCOCC1` are 6.11% (inactive), 11.2% and -4.33%.
Turning to `COc1ccc2c3c(n(C)c2c1)[C@@H](CO)N(C(=O)c1cccnc1)CC31CCN(C(=O)c2cccnc2)CC1`, the GFP signal change (wild-type ribosome) is 2.76% (inactive), the OD600 change was 15.2% and the RFP signal change was -2.73%.
On the same counts, the results for `COc1ccc(NC(=O)N(C)C[C@@H]2Oc3ncc(-c4ccc(C#N)cc4)cc3C(=O)N([C@@H](C)CO)C[C@H]2C)cc1` are -1.74% (inactive), -0.24% and -0.855%.
Turning to `CN(C)CCOc1ccc(Cl)cc1C(C)(C)C`, the GFP signal change (wild-type ribosome) is -1.5% (inactive), the OD600 change is 4.96% and the RFP signal change amounted to 1.97%.
In the case of `C/C=C/c1cnc2c(c1)C(=O)N([C@H](C)CO)C[C@H](C)[C@@H](CN(C)CC1CCOCC1)O2`, the GFP signal change (wild-type ribosome) was 7.65% (inactive), the OD600 change worked out at 16.9% and the RFP signal change stood at -1.32%.
The corresponding values for `O=C(c1cccc(F)c1)N1CCN(c2ccc([N+](=O)[O-])c3cccnc23)CC1` are -17.8% (active), -11% and 4.41%.
The corresponding values for `Clc1ccc(C[n+]2cc(-c3ccc(Cl)cc3)n3c2CCC3)cc1` are -41.8% (inactive), -50.2% and -12.3%.
On to `COCCNC(=O)/C(C#N)=C/c1nc(N(C)C)n(-c2ccc(F)cc2)c1Cl`, for which the GFP signal change (wild-type ribosome) is 23.8% (inactive), the OD600 change amounted to 16.1% and the RFP signal change was found to be 2.57%.
On to `CN(C)CCn1c(=S)[nH]c2ccc(Cl)cc2c1=O`, for which the GFP signal change (wild-type ribosome) was 5.19% (inactive), the OD600 change stood at 0.375% and the RFP signal change is 2.03%.
On the same counts, the results for `C[C@@H]1CN([C@@H](C)CO)S(=O)(=O)c2ccc(C#CCN(C)C)cc2O[C@@H]1CN(C)S(=O)(=O)c1cccc(F)c1` are -0.828% (inactive), -6.54% and 0.409%.
On the same counts, the results for `COc1ccc2nc(NC(=O)NC3CCCCC3)sc2c1` are -22.5% (active), -17.5% and 7.27%.
As for `Cc1ccccc1S(=O)(=O)NC(=O)C1(C)CCN1C(=O)C1(c2ccccc2)CCCC1` (stereo unspecified), the GFP signal change (wild-type ribosome) is -6.4% (inactive), the OD600 change was 0.03% and the RFP signal change is -0.676%.
Regarding `C[C@@H]1CN([C@@H](C)CO)C(=O)c2cccc(NC(=O)c3cnccn3)c2O[C@H]1CN(C)S(=O)(=O)c1cccs1`, the GFP signal change (wild-type ribosome) is 4.71% (inactive), the OD600 change is 6.99% and the RFP signal change was -1.1%.
Consider `CC(C(=O)NC1CCS(=O)(=O)C1)N1C(=O)/C(=C/c2ccc(Cl)cc2)SC1=S` (stereo unspecified), for which the GFP signal change (wild-type ribosome) is -21.1% (active), the OD600 change was -15.7% and the RFP signal change came to 1.14%.
